This is an account of results in PubChem BioAssay (NCI).

The panel holds about 83,000 compounds, 20% with a hit somewhere; the sample as a whole holds those more often.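 How to read the values: 0–100, growth inhibition (40 = 60% inhibited); 0, no net growth; -100 to 0, cell death (-40 = 40% of starting cells died; -100 = all dead).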 Unmarked numbers belong to inactive results. Calls of active or inactive are those of the source. How the source made its calls: active means growth percent below 10; inactive means the rest.

What all share (assay): NCI-60 one-dose screen, 48 h (100 = growth as untreated, 0 = no growth, -100 = all killed)
Holding throughout (details): 10 µM unless noted

Assay [1] has as its system DU-145 prostate.
Assay [2] concerns K-562 leukemia.
Assay [3] concerns MALME-3M melanoma.
The test system of assay [4] is MDA-MB-231 breast.
Assay [5] deals with RXF 393 renal.
Assay [6] relates to SF-268 CNS.
The subject of assay [7] is SF-295 CNS.
The subject of assay [8] is SF-539 CNS.
The subject of assay [9] is UACC-257 melanoma.
Assay [10] has as its system M14 melanoma.

For `COc1cccc(-c2nn(-c3ccccc3)cc2-c2ccnc(NCCCNC(=O)c3cccc(C(F)(F)F)c3)c2)c1`, the growth in [1] is 52.3%; in [2], 18%; in [3], 9.81% (active); in assay [4], 23.6%; in assay [5], 36%; in [6], 57.4%. Moreover, the growth in assay [7] is 27.3%; in assay [8] it was 30.6%; in assay [9], 12.1%; in assay [10] it was 28.2%.
For the molecule `O=C(/C=C/c1c(Cl)nc2sccn12)c1nccs1`, the growth in assay [1] was 112%; in assay [2], 84.3%; in [3], 108%; in assay [4], 95.8%; in assay [5], 70.7%; in assay [6] it was 84.8%. The growth in assay [7] was 110%; in assay [8], 106%; in assay [9], 81%; in assay [10], 93.9%.
Take `Cc1cc(=O)[nH]c(N=Nc2c(O)[nH]c3ccccc23)n1`: the growth in assay [1] is 117%; in [2] it was 116%; in assay [3], 127%; in assay [4], 97.2%; in [5], 117%; in assay [6], 105%. In addition, the growth in assay [7] was 114%; in assay [8], 105%; in assay [9] it was 112%; in assay [10], 100%.
`O=C1CC(N2C(=O)/C(=C/C(Cl)=C\c3ccc([N+](=O)[O-])cc3)SC2=S)C(=O)N1c1ccc(O)cc1` (stereo not given): the growth in assay [1] was 0.996% (active); in assay [2], 6.6% (active); in assay [3], -39% (active); in assay [4] it was -10.3% (active); in assay [5] it was -70.5% (active); in assay [6] it was 5.72% (active). The growth in assay [7] was -37.2% (active); in assay [8], -28.8% (active); in assay [9], -5.88% (active); in assay [10] it was -7.42% (active).
As for `O=C1/C(=C/c2ccc(F)cc2)C=C(c2ccccc2)N1CCc1ccccc1`, the growth in assay [1] was 81.6%; in [2], 71.4%; in assay [3] it was 39.1%; in assay [4], 57.5%; in assay [5], 56.2%; in [6] it was 74.2%. The growth in assay [7] was 35.9%; in [8], 79.5%; in assay [9] it was 38.6%; in [10], 46%.
Consider `O=C(NC(CSSCC(NC(=O)c1ccccc1)C(=O)O)C(=O)O)c1ccccc1` (stereo not given), for which the growth in [1] is 114%; in assay [2], 96%; in assay [3], 109%; in [4], 110%; in assay [5], 116%; in assay [6], 99.4%. The growth in [7] is 106%; in assay [8] it was 102%; in assay [9] it was 102%; in [10], 98.9%.
As to `COc1ccc(-c2cc(-c3ccc(Nc4nc(Nc5ccc(Cl)cc5)nc(Nc5ccc(Cl)cc5)n4)cc3)nc(N)c2C#N)cc1`, the growth in assay [1] is 37.7%; in [2], 30.1%; in [3], -70.3% (active); in [4] it was -30.7% (active); in [5] it was -32.5% (active); in [6], 59%. Moreover, the growth was 415% in [7], -48.7% (active) in assay [8], -13.2% (active) in [9] and 24.9% in assay [10].
For `CCOC(=O)c1csc(NC(=O)COc2cccc(/C=C3\Oc4cc(OC)ccc4C3=O)c2)n1`, the growth in [1] was 102%; in assay [2] it was 52.1%; in assay [3] it was 109%; in [4] it was 67.9%; in assay [5], 114%; in [6], 109%. Also, the growth in assay [7] was 121%; in [8], 106%; in assay [9] it was 91.7%; in assay [10], 111%.
As to `O=c1ssc(Cl)c1-c1ccccc1`, the growth is 113% in assay [1]; 102% in [2]; 100% in assay [3]; 97% in [4]; 86.7% in [5]; 134% in assay [6]. Also, the growth in [7] was 102%; in [8], 90.7%; in assay [9] it was 91.3%; in assay [10] it was 96.7%.
`CCOC(=O)c1c2c(n3ccc(NC(=O)OC(C)(C)C)cc13)C(=O)c1ncccc1C2=O`: the growth in assay [1] was -30.2% (active); in assay [2] it was -23.9% (active); in assay [3], -21.6% (active); in assay [4], 2.02% (active); in assay [5], -38.4% (active); in assay [6], -16.7% (active). Further, the growth is -67.1% (active) in assay [7], -45.9% (active) in assay [8], -40.9% (active) in assay [9] and -55.8% (active) in assay [10].
Regarding `OC(COc1ccccc1Cl)COc1ccccc1Cl`, the growth in assay [1] is 116%; in [2] it was 100%; in assay [3], 96.8%; in assay [4] it was 101%; in assay [5] it was 96.7%; in [6], 97.3%. Moreover, the growth is 104% in [7], 95.5% in assay [8], 120% in [9] and 93.2% in assay [10].
In the case of `Nc1n[nH]c(-c2cc(Cl)ccc2O)c1-c1ccccc1`, the growth is 106% in assay [1]; 67.9% in assay [2]; 82.2% in assay [3]; 78% in assay [4]; 86.4% in [5]; 92.3% in assay [6]. Besides, the growth in [7] was 102%; in [8] it was 94.6%; in [9], 98.5%; in [10], 93.8%.
As for `N/C(=N\c1nc2ccccc2s1)NC(=O)Nc1cccc(Cl)c1`, the growth is 52.4% in [1]; 13.9% in assay [2]; 42.6% in [3]; 59.4% in [4]; 68.6% in [5]; 55.9% in [6]. Further, the growth is 40% in assay [7], 2.83% (active) in [8], 48.9% in assay [9] and 10.3% in assay [10].
`CCC1(C2CCCC2)NC(=O)NC1=O` (stereo not given): the growth in assay [1] is 101%; in assay [2], 102%; in [3] it was 97.5%; in assay [4] it was 95.6%; in assay [5] it was 97.2%; in assay [6], 95.8%. In addition, the growth was 111% in assay [7], 86.3% in assay [8], 105% in [9] and 102% in assay [10].
`N#Cc1c(-c2cccc(Cl)c2)cc(-c2cccc(F)c2)[nH]c1=O`: the growth is 98.6% in assay [1]; 85.5% in assay [2]; 99.9% in assay [3]; 89.9% in [4]; 88.7% in assay [5]; 95.6% in assay [6]. For the same molecule, the growth in [7] is 91.2%; in assay [8], 94.3%; in [9], 102%; in [10], 101%.
With `N#CC1=C(/N=C/c2ccccc2)Oc2c(ccc3ccccc23)C1c1ccccc1` (stereo not given), the growth is 17.6% in assay [1]; 12.2% in [2]; 49.2% in assay [3]; 19% in assay [4]; 18% in [5]; 30.8% in [6]. In addition, the growth in [7] is 3.77% (active); in assay [8], 1.25% (active); in assay [9], 53.6%; in assay [10] it was 4.85% (active).
Turning to `CC(C)Sc1nc(NNC(N)=S)c(C#N)c(-c2ccc(F)cc2)n1`, the growth in [1] was 110%; in [2] it was 92.5%; in assay [3], 117%; in assay [4], 98%; in [5], 101%; in assay [6], 101%. Further, the growth was 93.7% in [7], 91.7% in assay [8], 101% in assay [9] and 104% in assay [10].
In the case of `Cn1cc2c(c1)-c1nc(Nc3ccccc3)ncc1CC2`, the growth in assay [1] was 56.5%; in assay [2], 85.2%; in assay [3] it was 95.3%; in assay [4], 67.4%; in [5] it was 62.4%; in assay [6], 72.2%. Moreover, the growth is 84.3% in [7], 65.6% in [8], 89.7% in assay [9] and 55% in assay [10].
`Clc1cccc(Cl)c1C(Nc1nc2ccccc2s1)Nc1nc2ccccc2s1`: the growth is 131% in assay [1]; 79.6% in [2]; 123% in [3]; 104% in [4]; 104% in assay [5]; 105% in [6]. In addition, the growth is 143% in assay [7], 93.6% in [8], 102% in assay [9] and 122% in assay [10].
For `Cc1ccc(-c2cc(-c3cccnc3)[nH]c(=O)c2C#N)cc1`, the growth is 110% in assay [1]; 108% in [2]; 112% in assay [3]; 109% in assay [4]; 105% in [5]; 99.3% in [6]. Besides, the growth in assay [7] was 102%; in assay [8], 99.9%; in assay [9], 108%; in [10], 112%.
As to `CCC(CO)Nc1nc2ccc(Cl)cc2c2ccccc12` (stereo not given), the growth is 84.9% in assay [1]; 38.2% in [2]; 85.8% in [3]; 55.7% in assay [4]; 4.53% (active) in assay [5]; 70.7% in assay [6]. Further, the growth was 74.8% in [7], 55.8% in assay [8], 97.5% in assay [9] and 84.8% in [10].
`COc1ccc2[nH]c(O)c(/C=c3/cc4c(c(-c5cc(OC)c(OC)c(OC)c5)n3)=Nc3ccccc3-4)c2c1`: the growth in assay [1] is 73.9%; in assay [2] it was 31.7%; in [3], 94.8%; in assay [4], 31.7%; in assay [5], 43.1%; in assay [6], 72.9%. The growth in assay [7] is 76.9%; in assay [8], 84.1%; in [9] it was 88.5%; in assay [10], 49.2%.
`CCn1c(C)nc2cc(C(N)=O)ccc21`: the growth in assay [1] is 110%; in [2], 102%; in assay [3], 96.4%; in [4], 113%; in [5] it was 93.4%; in assay [6], 104%. The growth in assay [7] is 238%; in assay [8], 96.4%; in assay [9], 87.9%; in assay [10], 95.5%.
Turning to `Cc1ccccc1NC(=O)N/C(N)=N/c1nc(C)c(C)s1`, the growth was 11.2% in assay [1]; 9.17% (active) in [2]; 57.1% in assay [3]; 50.9% in assay [4]; 0.637% (active) in assay [5]; 59.5% in [6]. Moreover, the growth in assay [7] was 8.66% (active); in [8] it was -26% (active); in assay [9] it was 67.8%; in assay [10] it was 24%.
With `COc1ccc2nc(NNC(=O)c3cnccn3)c3cccn3c2c1`, the growth was 1.09% (active) in assay [1]; 4.97% (active) in [2]; -6.33% (active) in assay [3]; 5.83% (active) in [4]; 41.2% in assay [5]; 9.31% (active) in assay [6]. Further, the growth was 2.1% (active) in assay [7], -19.7% (active) in assay [8], -8.01% (active) in assay [9] and -37.5% (active) in assay [10].
Turning to `CS(=O)c1cccc(-c2ccc3nc(N)n(-c4ccc(C(F)(F)F)cc4)c(=O)c3c2)c1` (stereo not given), the growth in assay [1] was 103%; in assay [2], 96.2%; in assay [3] it was 78.6%; in [4] it was 90.5%; in assay [5] it was 92.5%; in [6], 89.1%. The growth in assay [7] was 92.1%; in assay [8], 91.7%; in [9], 101%; in assay [10] it was 99.5%.
As to `COc1cc(C2CC(c3cc(OC)c(OCCCOc4ccc(-n5c(/C=C/c6ccccc6)nc6ccccc6c5=O)cc4)c(OC)c3)=NO2)cc(OC)c1OC` (stereo not given), the growth in [1] is 120%; in assay [2], 78.7%; in assay [3], 143%; in [4], 110%; in assay [5] it was 116%; in assay [6] it was 107%. Moreover, the growth in [7] was 81%; in assay [8] it was 108%; in assay [9], 106%; in assay [10], 127%.
